# PubChem BioAssay AID743449 (Broad Institute, 2014)
# Screen size: about 9,900 compounds; about 90 (0.9%) were called active. Another 2% or so got no clear call; they are omitted.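 How the source made its calls: active means mean normalized replicate activity at least 50 and at least half of replicates each reaching 50; inconclusive means only one of the two criteria met; inactive means neither criterion met.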 Only a selection was taken, and actives are over-represented in it overall.
# Assay: reduction of CTGF mRNA in DLD1 cells – DLD1 colon cancer cells, RT-qPCR, single point, primary screen (AID 743449);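 further: 0% = neutral control wells and 100% = dasatinib control wells; higher means stronger suppression of CTGF expression like dasatinib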
# Settings: 24 h, at 12.5 µM, active compounds read high
row,SMILES,inhibition
1,O=C(O)[C@H]1[C@H](CO)[C@H]2Cn3c(ccc(-c4ccncc4)c3=O)[C@@H]1N2S(=O)(=O)c1ccccc1F,-4.67% (inactive)
2,O=C([C@H]1N[C@H]2c3cccc(=O)n3C[C@H]2[C@@H]1CO)N1CCCCC1,-21.1% (inactive)
3,O=C(Cc1ccncc1)N1CCCCN2[C@H](CO)[C@@H](c3ccc(C#Cc4ccccc4F)cc3)[C@H]2C1,54.3% (active)
4,O=C(Cc1ccncc1)N1CCCCN2[C@H](C1)[C@H](c1ccc(C#Cc3ccccc3F)cc1)[C@@H]2CO,104% (active)
5,COc1cccc(-c2ccc([C@H]3[C@H]4CN(C(=O)Cc5ccncc5)CCCCN4[C@H]3CO)cc2)c1,76.7% (active)
6,O=C(Cc1ccncc1)N1CCCCN2[C@H](C1)[C@@H](c1ccc(C#Cc3ccccc3F)cc1)[C@@H]2CO,12.4% (inactive)
7,O=C(Cc1ccncc1)N1CCCCN2[C@@H](CO)[C@H](c3ccc(C#Cc4ccccc4F)cc3)[C@@H]2C1,22.3% (inactive)
8,COc1ccccc1CN1[C@H](CO)[C@H](c2ccccc2)C12CN(C(=O)Cc1ccccc1)C2,-16.1% (inactive)
9,O=C(Cc1ccncc1)N1CCCCN2[C@@H](CO)[C@@H](c3ccc(C#Cc4ccccc4F)cc3)[C@@H]2C1,27.9% (inactive)
10,C/C=C/c1ccc([C@H]2[C@H](CO)N3CCCCN(C(=O)Cc4cccnc4)C[C@@H]23)cc1,13.9% (inactive)
11,COc1cccc(-c2ccc([C@H]3[C@@H](CO)N4CCCCN(C(=O)Cc5ccncc5)C[C@@H]34)cc2)c1,18.9% (inactive)
12,O=C(Cc1ccncc1)N1CCCCN2[C@H](CO)[C@@H](c3ccc(C#Cc4ccccc4F)cc3)[C@@H]2C1,39.4% (inactive)
13,COc1cccc(-c2ccc([C@@H]3[C@@H](CO)N4CCCCN(C(=O)Cc5ccncc5)C[C@@H]34)cc2)c1,32.9% (inactive)
14,C/C=C/c1ccc([C@H]2[C@@H](CO)N3CCCCN(C(=O)Cc4cccnc4)C[C@@H]23)cc1,-13.7% (inactive)
15,C[C@@H]1CN([C@@H](C)CO)C(=O)CCCn2nncc2CO[C@H]1CN(C)C(=O)Oc1cccc2ccccc12,-0.0735% (inactive)
